From PubChem BioAssay
Unmarked numbers belong to inactive results. The source made the active and inactive calls. Cut-off read from the data, not from the text of the source, unless noted: active = inhibition above about 36%; inactive = the rest.

How the values were obtained:
[1] = system: transactivating tegument protein VP16 (Human herpesvirus 1); assay: compounds suppressing VP16-driven luciferase signal – cell-based, luminescence, single concentration, counter-screen for SRC2 inhibitor project (AID 652007); settings: cell-based VP16 transactivation luciferase reporter, at 8.9 µM, active compounds read high
[2] = molecular target: Nuclear receptor coactivator 2 (Homo sapiens) (UniProt Q15596); assay: inhibition of GAL4-SRC2 driven luciferase expression – cell-based, luminescence, HEK293, triplicate, confirmation (AID 652008;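 active = mean inhibition above 46.5%, the solvent-only control mean plus 3 SD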;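 note: 0% = DMSO-treated cells and 100% = Gossypol at 36 µM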); settings: HEK293 GAL4-SRC2 luciferase reporter, at 8.9 µM, active compounds read high
Sequence of Nuclear receptor coactivator 2 (Homo sapiens) (Q15596 whole entry, looked up, the tested form may be a part): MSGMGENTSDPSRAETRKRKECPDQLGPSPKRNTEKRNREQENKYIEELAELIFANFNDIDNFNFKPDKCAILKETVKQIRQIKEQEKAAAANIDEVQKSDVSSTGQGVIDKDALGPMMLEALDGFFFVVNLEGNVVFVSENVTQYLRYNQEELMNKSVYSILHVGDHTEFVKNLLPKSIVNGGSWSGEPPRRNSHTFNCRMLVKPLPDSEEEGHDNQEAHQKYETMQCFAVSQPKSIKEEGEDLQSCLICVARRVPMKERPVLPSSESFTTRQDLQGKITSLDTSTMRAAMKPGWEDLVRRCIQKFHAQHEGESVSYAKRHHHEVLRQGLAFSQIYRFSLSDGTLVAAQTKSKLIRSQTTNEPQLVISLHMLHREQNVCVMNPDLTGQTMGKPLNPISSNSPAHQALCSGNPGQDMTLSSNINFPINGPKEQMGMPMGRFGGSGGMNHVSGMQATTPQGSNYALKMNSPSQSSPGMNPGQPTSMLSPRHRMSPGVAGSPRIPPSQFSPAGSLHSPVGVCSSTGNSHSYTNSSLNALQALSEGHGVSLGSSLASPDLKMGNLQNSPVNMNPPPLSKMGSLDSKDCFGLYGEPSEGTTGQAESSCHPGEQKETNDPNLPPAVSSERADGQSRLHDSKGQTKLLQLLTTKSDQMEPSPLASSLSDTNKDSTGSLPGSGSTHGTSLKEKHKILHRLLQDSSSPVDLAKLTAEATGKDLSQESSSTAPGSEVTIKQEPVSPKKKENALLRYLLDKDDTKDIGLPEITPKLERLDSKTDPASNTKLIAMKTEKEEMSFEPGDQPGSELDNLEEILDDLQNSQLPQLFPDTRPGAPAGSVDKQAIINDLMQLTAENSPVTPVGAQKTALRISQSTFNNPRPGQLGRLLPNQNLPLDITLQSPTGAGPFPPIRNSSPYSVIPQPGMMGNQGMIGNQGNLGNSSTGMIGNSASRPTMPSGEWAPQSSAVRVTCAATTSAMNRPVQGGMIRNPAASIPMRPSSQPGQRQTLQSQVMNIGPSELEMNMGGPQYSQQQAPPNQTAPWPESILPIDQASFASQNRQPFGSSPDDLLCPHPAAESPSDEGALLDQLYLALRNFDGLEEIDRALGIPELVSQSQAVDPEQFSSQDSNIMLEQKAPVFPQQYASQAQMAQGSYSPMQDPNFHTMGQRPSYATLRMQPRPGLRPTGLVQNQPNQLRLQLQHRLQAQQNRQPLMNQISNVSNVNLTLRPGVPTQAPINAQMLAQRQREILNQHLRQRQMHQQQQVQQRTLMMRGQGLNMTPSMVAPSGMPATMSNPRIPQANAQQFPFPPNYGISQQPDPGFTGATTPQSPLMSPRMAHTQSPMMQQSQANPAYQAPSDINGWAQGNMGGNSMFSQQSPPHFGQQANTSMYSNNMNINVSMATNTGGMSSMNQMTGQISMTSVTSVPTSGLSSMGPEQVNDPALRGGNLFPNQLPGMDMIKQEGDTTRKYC

Compound | inhibition [1] | inhibition [2]
Cc1ccc(/C=C2\SC(=S)N(CCCC(=O)Nc3cc(C)on3)C2=O)cc1 | 31.6% | 68.8% (active)
Nc1ccc(-c2cc3ccccc3c(=O)o2)cc1 | -7.3% | 79.1% (active)
CCOC(=O)C1(CC2CC2)CCN(Cc2cnc(-c3ccccc3C)nc2)CC1 | 3.57% | 3.04%
O=C(/C=C/c1cccnc1)/C=C/c1cccnc1 | 77.1% (active) | 5.81%
N/C(=N\OC(=O)c1ccc(Cl)cc1Cl)c1ccccn1 | -75.5% | -25.1%
O=C(CSc1nc2[nH]c(=O)[nH]c(=O)c2s1)Nc1cccc(F)c1 | 0.35% | -0.5%
Clc1ccccc1/C=C/c1nc(-c2ccccn2)no1 | -11.4% | 18.9%
CC1CN(C(=O)CCC(=O)N2CCN(c3cccc(C(F)(F)F)c3)CC2)c2ccccc2O1 (stereo not given) | 15.6% | 23.5%
CS(=O)(=O)N(Cc1ccccc1Cl)c1ccc(C(=O)NCc2cccnc2)cc1 | -10.9% | 35.5%
CC(C)(C)c1ccc(OCC(O)CSc2ncn[nH]2)cc1 (stereo not given) | 0.7% | 14.2%
CC1CCC(C(C)C)C(OCC(O)CN2CCCC(C)C2)C1 (stereo not given) | -4.71% | -16.1%
CC1CCCc2sc3ncn(N)c(=N)c3c21 (stereo not given) | -0.69% | 1.19%
COc1ccc(NS(=O)(=O)c2ccc(OC)c(N(C)S(=O)(=O)c3ccc(Cl)cc3)c2)cc1 | 17.3% | 31.2%
Oc1ccc(N=Nc2ccc3c(c2)OCCO3)c2ncccc12 | -13.1% | 13.6%
O=C(CCl)N(Cc1cc(=O)[nH]c2ccccc12)c1ccccc1 | 38.6% (active) | 50.5% (active)
COC(=O)c1ccc(Sc2nnnn2-c2ccccc2)c([N+](=O)[O-])c1 | 20.1% | 48.2% (active)
O=S(=O)(O)Sc1ccccc1 | -0.6% | 4.75%
Cc1nc2scc(C)n2c(=O)c1S(=O)(=O)Nc1ccc(OC(F)(F)F)cc1 | -5.83% | 6.78%

Compound | inhibition [1] | inhibition [2]
Nc1nonc1C(=O)NCCNCc1cc(Br)ccc1OCc1ccc(F)cc1 | 1.07% | 1.86%
COc1cccc2c1C(CO)N1C(C#N)C3CC(C(=O)O)C(C1C2)N3C (stereo not given) | 40.5% (active) | 66.1% (active)
CC(C)COc1ccc(C(=S)N2CCCC2)cc1 | -1.55% | 40.6%
Cc1cc(OCC(=O)Nc2ccncc2)cc(C)c1Cl | 4.55% | 11.3%
Cc1nc2ccccc2c2c1CC(C(C)(Cl)Br)O2 (stereo not given) | 5.15% | 29.1%
COc1cccc(C(=O)c2sc(NC(C)C)nc2N)c1 | 6.6% | 57.2% (active)
CC(C)(C)c1ccc(OCCC(=O)OCC(=O)NC2CC2)cc1 | 23.8% | 2.38%
O=C(C1=NN[C@@H]2C(=O)N(c3cccc(C(F)(F)F)c3)C(=O)[C@H]12)c1ccc2ccccc2n1 | 2.15% | 6.3%
O=S(=O)(c1ccc(NC(=S)NCc2ccco2)cc1)N1CCCCC1 | -14.6% | 4.68%
Cc1ccc2c(c1)N(C(C)C(=O)NCc1ccc3c(c1)OCO3)C(=O)CO2 (stereo not given) | -10.5% | -19.4%
Cc1ccc(S(=O)(=O)c2nc(NCCN(C)C)sc2Cl)cc1 | -5.23% | 28.4%
O=C1CCCC/C1=C/Nc1ccc2c(c1)OCO2 | -58.7% | -65.5%
O=C(O)CCC(=O)Nc1ccc(C(=O)OC2CCCCC2)cc1 | 11.1% | 29.4%
CCc1ccc(CCNC(=O)OCCCN2CCC3(CCC(c4ccccc4)CC3)C2=O)cc1 (stereo not given) | 5.9% | 33.8%
COCCNC(=O)CN(C(=O)c1ccc(N2CCCC2)nc1)c1ccc(F)c(Cl)c1 | -5.77% | -19.2%
COc1ccc(Nc2nc(C)nc3c2oc2ccccc23)c(OC)c1 | 2.99% | 4.48%
O=C(Cn1cnc2ccccc21)N/N=C/C(Br)=C/c1ccccc1 | -14% | -5.7%
